# Data published in article PMC11006913.
# Numbering of substitutions follows the chain as printed.
# Experiments:
# Assay in all cases: PBM; 200 nM protein, PBS
# Conditions in all cases: dsDNA, one strand shown
# [1] = target: NKX2-5 (Homo sapiens, UniProt P52952 125-210, R139K)
# [2] = target: T1, NKX2-4 (Homo sapiens, UniProt Q9H2Z4 175-261, P217L)
# T1 sequence: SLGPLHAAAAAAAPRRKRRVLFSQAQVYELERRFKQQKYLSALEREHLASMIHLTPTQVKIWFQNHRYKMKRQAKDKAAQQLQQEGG
# [3] = target: T2, NKX2-4 (Homo sapiens, UniProt Q9H2Z4 175-261, T231S)
# T2 sequence: T1 sequence with L43P, T57S
# [4] = target: T3, NKX2-4 (Homo sapiens, UniProt Q9H2Z4 175-261)
# T3 sequence: T1 sequence with L43P
# [5] = target: T4, NKX2-6 (Homo sapiens, UniProt A6NCS4 118-204, R150C)
# T4 sequence: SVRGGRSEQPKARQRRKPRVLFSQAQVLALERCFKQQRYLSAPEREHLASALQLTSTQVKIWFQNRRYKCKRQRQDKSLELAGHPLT
# [6] = target: T5, NKX2-6 (Homo sapiens, UniProt A6NCS4 118-204)
# T5 sequence: T4 sequence with C33R
# [7] = target: T6, NKX2-4 (Homo sapiens, UniProt Q9H2Z4 175-261, R246Q)
# T6 sequence: T1 sequence with L43P, R72Q
# [8] = target: T7, NKX2-6 (Homo sapiens, UniProt A6NCS4 118-204, F151L)
# T7 sequence: T4 sequence with C33R, F34L
# [9] = target: NKX3-2 (Homo sapiens, UniProt P78367 192-278, P234S)
# [10] = target: NKX2-5 (Homo sapiens, UniProt P52952 125-210)
# [11] = target: NKX3-2 (Homo sapiens, UniProt P78367 192-278)
# [12] = target: HOXB6 (Homo sapiens, UniProt P17509 132-218, K202E)
# [13] = target: HOXB6 (Homo sapiens, UniProt P17509 132-218)
# [14] = target: PRRX1 (Homo sapiens, UniProt P54821 80-166, F113S)
# [15] = target: HOXA2 (Homo sapiens, UniProt O43364 129-215, R185T)
# [16] = target: HOXA2 (Homo sapiens, UniProt O43364 129-215, R185K)
# [17] = target: HOXA2 (Homo sapiens, UniProt O43364 129-215, Y150S)
# [18] = target: HOXA2 (Homo sapiens, UniProt O43364 129-215)
# Chain of HOXA2 (Homo sapiens, UniProt O43364 129-215) (O43364 129-215): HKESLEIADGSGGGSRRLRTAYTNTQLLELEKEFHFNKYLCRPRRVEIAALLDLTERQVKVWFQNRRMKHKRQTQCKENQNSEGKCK
# Chain of NKX3-2 (Homo sapiens, UniProt P78367 192-278, P234S) (P78367 192-278 P234S): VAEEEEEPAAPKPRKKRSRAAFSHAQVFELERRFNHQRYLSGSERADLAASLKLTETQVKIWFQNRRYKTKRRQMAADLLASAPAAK
# Chain of NKX2-5 (Homo sapiens, UniProt P52952 125-210) (P52952 125-210): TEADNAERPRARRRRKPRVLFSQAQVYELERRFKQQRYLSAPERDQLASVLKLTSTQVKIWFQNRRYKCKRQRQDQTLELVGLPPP
# Chain of HOXA2 (Homo sapiens, UniProt O43364 129-215, Y150S) (O43364 129-215 Y150S): as the sequence (O43364 129-215) above, with Y22S counted along it
# Chain of NKX3-2 (Homo sapiens, UniProt P78367 192-278) (P78367 192-278): as the sequence (P78367 192-278 P234S) above, with S43P counted along it
# Chain of HOXA2 (Homo sapiens, UniProt O43364 129-215, R185T) (O43364 129-215 R185T): as the sequence (O43364 129-215) above, with R57T counted along it
# Chain of HOXA2 (Homo sapiens, UniProt O43364 129-215, R185K) (O43364 129-215 R185K): as the sequence (O43364 129-215) above, with R57K counted along it
# Chain of NKX2-5 (Homo sapiens, UniProt P52952 125-210, R139K) (P52952 125-210 R139K): as the sequence (P52952 125-210) above, with R15K counted along it
# Chain of HOXB6 (Homo sapiens, UniProt P17509 132-218) (P17509 132-218): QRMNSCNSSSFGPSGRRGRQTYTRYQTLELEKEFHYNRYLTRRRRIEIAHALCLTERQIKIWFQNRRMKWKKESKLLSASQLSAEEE
# Chain of HOXB6 (Homo sapiens, UniProt P17509 132-218, K202E) (P17509 132-218 K202E): as the sequence (P17509 132-218) above, with K71E counted along it
# Chain of PRRX1 (P54821 80-166 F113S): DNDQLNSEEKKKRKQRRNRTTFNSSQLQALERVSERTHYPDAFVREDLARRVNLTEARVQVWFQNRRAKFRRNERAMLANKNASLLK
sequence,measurement,setting,value
AAGTGGAG,binding signal,[1],"12.2 upbm affinity estimate (log intensity, higher = more binding, comparable within an allelic series)"
same,binding signal,[2],"12.4 upbm affinity estimate (log intensity, higher = more binding, comparable within an allelic series)"
same,binding signal,[3],"12.7 upbm affinity estimate (log intensity, higher = more binding, comparable within an allelic series)"
same,binding signal,[4],"12.3 upbm affinity estimate (log intensity, higher = more binding, comparable within an allelic series)"
same,binding signal,[5],"11.7 upbm affinity estimate (log intensity, higher = more binding, comparable within an allelic series)"
same,binding signal,[6],"13.3 upbm affinity estimate (log intensity, higher = more binding, comparable within an allelic series)"
same,binding signal,[7],"12.8 upbm affinity estimate (log intensity, higher = more binding, comparable within an allelic series)"
same,binding signal,[8],"10.6 upbm affinity estimate (log intensity, higher = more binding, comparable within an allelic series)"
same,binding signal,[9],"12.7 upbm affinity estimate (log intensity, higher = more binding, comparable within an allelic series)"
same,binding signal,[10],"12.2 upbm affinity estimate (log intensity, higher = more binding, comparable within an allelic series)"
same,binding signal,[11],"12.8 upbm affinity estimate (log intensity, higher = more binding, comparable within an allelic series)"
GTACTTGA,binding signal,[1],"13 upbm affinity estimate (log intensity, higher = more binding, comparable within an allelic series)"
same,binding signal,[2],"12.8 upbm affinity estimate (log intensity, higher = more binding, comparable within an allelic series)"
same,binding signal,[3],"13.2 upbm affinity estimate (log intensity, higher = more binding, comparable within an allelic series)"
same,binding signal,[4],"12.6 upbm affinity estimate (log intensity, higher = more binding, comparable within an allelic series)"
same,binding signal,[5],"12.1 upbm affinity estimate (log intensity, higher = more binding, comparable within an allelic series)"
same,binding signal,[6],"13.7 upbm affinity estimate (log intensity, higher = more binding, comparable within an allelic series)"
same,binding signal,[7],"13.3 upbm affinity estimate (log intensity, higher = more binding, comparable within an allelic series)"
same,binding signal,[8],"11.1 upbm affinity estimate (log intensity, higher = more binding, comparable within an allelic series)"
same,binding signal,[10],"12.8 upbm affinity estimate (log intensity, higher = more binding, comparable within an allelic series)"
CACTTGAC,binding signal,[1],"12.9 upbm affinity estimate (log intensity, higher = more binding, comparable within an allelic series)"
same,binding signal,[2],"12.7 upbm affinity estimate (log intensity, higher = more binding, comparable within an allelic series)"
same,binding signal,[3],"13.1 upbm affinity estimate (log intensity, higher = more binding, comparable within an allelic series)"
same,binding signal,[4],"12.6 upbm affinity estimate (log intensity, higher = more binding, comparable within an allelic series)"
same,binding signal,[5],"11.9 upbm affinity estimate (log intensity, higher = more binding, comparable within an allelic series)"
same,binding signal,[6],"13.7 upbm affinity estimate (log intensity, higher = more binding, comparable within an allelic series)"
same,binding signal,[7],"13.3 upbm affinity estimate (log intensity, higher = more binding, comparable within an allelic series)"
same,binding signal,[8],"11.2 upbm affinity estimate (log intensity, higher = more binding, comparable within an allelic series)"
same,binding signal,[9],"12.1 upbm affinity estimate (log intensity, higher = more binding, comparable within an allelic series)"
same,binding signal,[10],"12.9 upbm affinity estimate (log intensity, higher = more binding, comparable within an allelic series)"
same,binding signal,[11],"12.2 upbm affinity estimate (log intensity, higher = more binding, comparable within an allelic series)"
CACTCAAG,binding signal,[1],"12.5 upbm affinity estimate (log intensity, higher = more binding, comparable within an allelic series)"
same,binding signal,[2],"12.5 upbm affinity estimate (log intensity, higher = more binding, comparable within an allelic series)"
same,binding signal,[3],"13 upbm affinity estimate (log intensity, higher = more binding, comparable within an allelic series)"
same,binding signal,[4],"12.4 upbm affinity estimate (log intensity, higher = more binding, comparable within an allelic series)"
same,binding signal,[5],"11.6 upbm affinity estimate (log intensity, higher = more binding, comparable within an allelic series)"
same,binding signal,[6],"13.5 upbm affinity estimate (log intensity, higher = more binding, comparable within an allelic series)"
same,binding signal,[7],"13.1 upbm affinity estimate (log intensity, higher = more binding, comparable within an allelic series)"
same,binding signal,[8],"10.5 upbm affinity estimate (log intensity, higher = more binding, comparable within an allelic series)"
same,binding signal,[10],"12.3 upbm affinity estimate (log intensity, higher = more binding, comparable within an allelic series)"
AAGTACTT,binding signal,[1],"13.2 upbm affinity estimate (log intensity, higher = more binding, comparable within an allelic series)"
same,binding signal,[2],"12.9 upbm affinity estimate (log intensity, higher = more binding, comparable within an allelic series)"
same,binding signal,[3],"13.3 upbm affinity estimate (log intensity, higher = more binding, comparable within an allelic series)"
same,binding signal,[4],"12.7 upbm affinity estimate (log intensity, higher = more binding, comparable within an allelic series)"
same,binding signal,[5],"12.1 upbm affinity estimate (log intensity, higher = more binding, comparable within an allelic series)"
same,binding signal,[6],"13.8 upbm affinity estimate (log intensity, higher = more binding, comparable within an allelic series)"
same,binding signal,[7],"13.3 upbm affinity estimate (log intensity, higher = more binding, comparable within an allelic series)"
same,binding signal,[8],"11.5 upbm affinity estimate (log intensity, higher = more binding, comparable within an allelic series)"
same,binding signal,[9],"12.6 upbm affinity estimate (log intensity, higher = more binding, comparable within an allelic series)"
same,binding signal,[10],"13 upbm affinity estimate (log intensity, higher = more binding, comparable within an allelic series)"
same,binding signal,[11],"12.7 upbm affinity estimate (log intensity, higher = more binding, comparable within an allelic series)"
ACACTTAA,binding signal,[1],"13 upbm affinity estimate (log intensity, higher = more binding, comparable within an allelic series)"
same,binding signal,[2],"12.6 upbm affinity estimate (log intensity, higher = more binding, comparable within an allelic series)"
same,binding signal,[3],"13 upbm affinity estimate (log intensity, higher = more binding, comparable within an allelic series)"
same,binding signal,[4],"12.5 upbm affinity estimate (log intensity, higher = more binding, comparable within an allelic series)"
same,binding signal,[5],"12 upbm affinity estimate (log intensity, higher = more binding, comparable within an allelic series)"
same,binding signal,[6],"13.8 upbm affinity estimate (log intensity, higher = more binding, comparable within an allelic series)"
same,binding signal,[7],"13.1 upbm affinity estimate (log intensity, higher = more binding, comparable within an allelic series)"
same,binding signal,[8],"11.5 upbm affinity estimate (log intensity, higher = more binding, comparable within an allelic series)"
same,binding signal,[9],"12.7 upbm affinity estimate (log intensity, higher = more binding, comparable within an allelic series)"
same,binding signal,[10],"12.8 upbm affinity estimate (log intensity, higher = more binding, comparable within an allelic series)"
same,binding signal,[11],"12.8 upbm affinity estimate (log intensity, higher = more binding, comparable within an allelic series)"
CACTTAAG,binding signal,[1],"13.2 upbm affinity estimate (log intensity, higher = more binding, comparable within an allelic series)"
same,binding signal,[2],"12.7 upbm affinity estimate (log intensity, higher = more binding, comparable within an allelic series)"
same,binding signal,[3],"13 upbm affinity estimate (log intensity, higher = more binding, comparable within an allelic series)"
same,binding signal,[4],"12.5 upbm affinity estimate (log intensity, higher = more binding, comparable within an allelic series)"
same,binding signal,[5],"12.2 upbm affinity estimate (log intensity, higher = more binding, comparable within an allelic series)"
same,binding signal,[6],"14 upbm affinity estimate (log intensity, higher = more binding, comparable within an allelic series)"
same,binding signal,[7],"13.2 upbm affinity estimate (log intensity, higher = more binding, comparable within an allelic series)"
same,binding signal,[8],"11.5 upbm affinity estimate (log intensity, higher = more binding, comparable within an allelic series)"
same,binding signal,[9],"13 upbm affinity estimate (log intensity, higher = more binding, comparable within an allelic series)"
same,binding signal,[10],"13.1 upbm affinity estimate (log intensity, higher = more binding, comparable within an allelic series)"
same,binding signal,[11],"13.1 upbm affinity estimate (log intensity, higher = more binding, comparable within an allelic series)"
ATAATGGG,binding signal,[12],"9.9 upbm affinity estimate (log intensity, higher = more binding, comparable within an allelic series)"
same,binding signal,[13],"11.8 upbm affinity estimate (log intensity, higher = more binding, comparable within an allelic series)"
CGTGCACG,binding signal,[14],"9.62 upbm affinity estimate (log intensity, higher = more binding, comparable within an allelic series)"
CACGGGCC,binding signal,[15],"6.97 upbm affinity estimate (log intensity, higher = more binding, comparable within an allelic series)"
same,binding signal,[16],"10.1 upbm affinity estimate (log intensity, higher = more binding, comparable within an allelic series)"
same,binding signal,[17],"10.3 upbm affinity estimate (log intensity, higher = more binding, comparable within an allelic series)"
same,binding signal,[18],"6.84 upbm affinity estimate (log intensity, higher = more binding, comparable within an allelic series)"
GCGACGCC,binding signal,[15],"7.22 upbm affinity estimate (log intensity, higher = more binding, comparable within an allelic series)"
same,binding signal,[16],"10.4 upbm affinity estimate (log intensity, higher = more binding, comparable within an allelic series)"
same,binding signal,[17],"10.6 upbm affinity estimate (log intensity, higher = more binding, comparable within an allelic series)"
same,binding signal,[18],"7.31 upbm affinity estimate (log intensity, higher = more binding, comparable within an allelic series)"
CCTACGGA,binding signal,[1],"8.68 upbm affinity estimate (log intensity, higher = more binding, comparable within an allelic series)"
same,binding signal,[12],"9.05 upbm affinity estimate (log intensity, higher = more binding, comparable within an allelic series)"
same,binding signal,[10],"8.68 upbm affinity estimate (log intensity, higher = more binding, comparable within an allelic series)"
same,binding signal,[13],"8.95 upbm affinity estimate (log intensity, higher = more binding, comparable within an allelic series)"
CGCACTTA,binding signal,[1],"12.6 upbm affinity estimate (log intensity, higher = more binding, comparable within an allelic series)"
same,binding signal,[5],"11.8 upbm affinity estimate (log intensity, higher = more binding, comparable within an allelic series)"
same,binding signal,[6],"13.5 upbm affinity estimate (log intensity, higher = more binding, comparable within an allelic series)"
same,binding signal,[7],"12.9 upbm affinity estimate (log intensity, higher = more binding, comparable within an allelic series)"
same,binding signal,[8],"10.9 upbm affinity estimate (log intensity, higher = more binding, comparable within an allelic series)"
same,binding signal,[9],"12.6 upbm affinity estimate (log intensity, higher = more binding, comparable within an allelic series)"
same,binding signal,[10],"12.5 upbm affinity estimate (log intensity, higher = more binding, comparable within an allelic series)"
same,binding signal,[11],"12.7 upbm affinity estimate (log intensity, higher = more binding, comparable within an allelic series)"
CAGCCCGG,binding signal,[1],"8.37 upbm affinity estimate (log intensity, higher = more binding, comparable within an allelic series)"
same,binding signal,[15],"7.16 upbm affinity estimate (log intensity, higher = more binding, comparable within an allelic series)"
same,binding signal,[16],"10.1 upbm affinity estimate (log intensity, higher = more binding, comparable within an allelic series)"
same,binding signal,[17],"10.3 upbm affinity estimate (log intensity, higher = more binding, comparable within an allelic series)"
same,binding signal,[18],"7.06 upbm affinity estimate (log intensity, higher = more binding, comparable within an allelic series)"
same,binding signal,[10],"8.35 upbm affinity estimate (log intensity, higher = more binding, comparable within an allelic series)"
ACGCCGGC,binding signal,[1],"8.53 upbm affinity estimate (log intensity, higher = more binding, comparable within an allelic series)"
same,binding signal,[10],"8.56 upbm affinity estimate (log intensity, higher = more binding, comparable within an allelic series)"
CCCTCCGG,binding signal,[1],"8.58 upbm affinity estimate (log intensity, higher = more binding, comparable within an allelic series)"
same,binding signal,[15],"7.03 upbm affinity estimate (log intensity, higher = more binding, comparable within an allelic series)"
same,binding signal,[16],"10.1 upbm affinity estimate (log intensity, higher = more binding, comparable within an allelic series)"
same,binding signal,[17],"10.3 upbm affinity estimate (log intensity, higher = more binding, comparable within an allelic series)"
same,binding signal,[18],"6.99 upbm affinity estimate (log intensity, higher = more binding, comparable within an allelic series)"
same,binding signal,[10],"8.53 upbm affinity estimate (log intensity, higher = more binding, comparable within an allelic series)"
ACCGTGTC,binding signal,[1],"8.73 upbm affinity estimate (log intensity, higher = more binding, comparable within an allelic series)"
same,binding signal,[10],"8.93 upbm affinity estimate (log intensity, higher = more binding, comparable within an allelic series)"
